Where “and” joins values, the source holds several entries; their conditions need not be identical. Identical values can stand only once.
Each molecule was assayed on Plasmodium falciparum (assay: GSK_TCMDC: Inhibition of Plasmodium falciparum Dd2 in whole red blood cells, using parasite LDH activity as an index of growth. Test compounds present at 2uM).
Format: functional

| Structure (SMILES) | Inhibition |
| --- | --- |
| O=C(/C=C/c1cc(F)cc(C(F)(F)F)c1)N1CCC(CN2CCC(c3c[nH]c4ccccc34)CC2)CC1 | 74% |
| COc1ccc2[nH]cc(C3=CCN(Cc4ccccc4)CC3)c2c1 | 84% |
| COc1ccc(C=CC(=O)NC2CCC(CN3CCC(c4c[nH]c5ccccc45)CC3)CC2)cc1 (centres undefined) | 61% and 60% |
| C=CCOc1ccccc1CNCC(O)c1cccc(C(F)(F)F)c1 (centres undefined) | 98% |
| C#CCN1CCC2=C(C1)c1c(O)cc(C(C)CCCc3ccc(F)cc3)cc1OC2(C)C (centres undefined) | 90% |
| COc1coc(C(=O)NC2CCN(CC3(c4ccc(Cl)cc4)CCC3)CC2)c1OC | 96% |
| Cl.Fc1ccc2[nH]cc(CCN3CCC(CNCc4ccccc4)CC3)c2c1 | 94% |
| CC(=O)C1(c2ccccc2)CCN(CCC2(c3ccc(Cl)c(Cl)c3)CN(C(=O)Nc3cccc(C(F)(F)F)c3)CCO2)CC1 (centres undefined) | 66% |
| CC(NC(C)(C)C)C(O)c1ccc(Cl)c(C(F)(F)F)c1.Cl (centres undefined) | 97% |
| O=C(NCc1ccccc1)c1nn(CCCN2CCC3(CC2)C(=O)NCN3c2ccccc2)cc1-c1ccc(Cl)c(Cl)c1 | 21% |
| COc1cc(C=CC(=O)N2CCC(CN3CCC(c4c[nH]c5ccccc45)CC3)CC2)ccc1O | 25% |
| COc1cc(NCCCNC(=O)c2cn(Cc3ccccc3)c3ccccc23)nc2ccccc12 | 66% |
| COc1ccc(N(c2nc(-c3cc(Cl)ccc3Cl)cs2)C2CCNCC2)cc1.O=C(O)C(F)(F)F | 4% |
| COc1ccc(CCNCc2ccc3nc(N)cc(C)c3c2)cc1 | 86% |

Reference: ChEMBL document CHEMBL1157539, “Thousands of chemical starting points for antimalarial lead identification” (Nature, 2010)
